In general, Inhibition refers to the drop in the measured response relative to a control, in per cent.

Inhibition data for 39 compounds are collected here from ChEMBL document CHEMBL4513146, “CO-ADD screening of Karazin Kharkiv National University (Ukraine) compounds”.

Each structure is given as a SMILES string. Results with a measured potency or affinity are listed apart.

For the assay, the system named is Cryptococcus neoformans. Conditions: Concentration 32 ug.mL-1; ASSAY_TEST Inhibition of Fungal Growth; detection method Resazurin; Absorption (OD600-OD570); plate type 384well; NBS; CORNING #3640. On the technique in general: Resazurin is reduced to fluorescent resorufin, in cell work by metabolically active cells.
Take `O=C(Cn1nc2c(SC3CCCCC3)nccn2c1=O)Nc1ccc(F)c(Cl)c1`: the Inhibition was -24.22%.

Consider `COc1cccc(-n2ccn3c(SCC(=O)Nc4ccccc4Cl)nnc3c2=O)c1`, for which the Inhibition is reported as -13.6%.

As for `COc1ccc(-n2ccn3c(-c4ccc([N+](=O)[O-])cc4)nnc3c2=O)cc1Cl`, the Inhibition is -13.11%.

On to `CCOC(=O)c1ccccc1NC(=O)Cn1nc2c(Sc3ccccc3)nccn2c1=O`, for which the Inhibition is -6.53%.

As to `CC(=O)c1ccc(NC(=O)Cn2nc3ccc(Sc4ccccc4)nn3c2=O)cc1`, the Inhibition was -7.51%.

Consider `CCOC(=O)c1cccc(NC(=O)CSc2nnc3ccc(C(=O)Nc4cccc(F)c4)cn23)c1`, for which the Inhibition was -5.2%.

As to `CC(C)(C)S(=O)(=O)c1ccc2nn(CC(=O)Nc3ccc(Br)cc3)c(=O)n2n1`, the Inhibition is -17.49%.

In the case of `CCc1cccc(C)c1NC(=O)CSc1nnc2ccc(C(=O)Nc3cccc(F)c3)cn12`, the Inhibition is recorded as -4.75%.

In the case of `Cc1ccc(NC(=O)Cn2nc3ccc(-c4ccc(Cl)cc4)nn3c2=O)cc1F`, the Inhibition is reported as -2.55%.

Regarding `COc1ccc(-c2cc3c4nn(CC(=O)Nc5cc(C)ccc5C)c(=O)n4ccn3n2)cc1`, the Inhibition is listed as -22.77%.

For the compound `COc1cc(OC)c(NC(=O)Cn2nc3c(Oc4ccccc4)nccn3c2=O)cc1Cl`, the Inhibition was -9.36%.

`CCOc1ccccc1NC(=O)Cn1c(=O)c2nnc(C(C)C)n2c2ccccc21`: the Inhibition is -2.8%.

In the case of `CC(C)Cn1c(=O)c2ccc(C(=O)NC3CCCC3)cc2n2c(=O)n(CC(=O)NC3CCCCC3)nc12`, the Inhibition is given as -14.36%.

Regarding `COc1cccc(CNC(=O)CSc2nnc3c4cc(-c5cc(C)ccc5C)nn4ccn23)c1OC`, the Inhibition is on record as -25.27%.

In the case of `Cc1ccc(Sc2nccn3c(=O)n(CC(=O)Nc4cccc(Cl)c4)nc23)c(C)c1`, the Inhibition was -21.78%.

On to `Cc1ccc(Oc2nccn3c(=O)n(CC(=O)NCc4cccs4)nc23)cc1`, for which the Inhibition is given as -8.11%.

Take `O=C(Cn1nc2c3sccc3ncn2c1=O)Nc1ccc2c(c1)OCO2`: the Inhibition is recorded as -18.53%.

On to `O=C(Cn1nc2c(Oc3ccccc3)nccn2c1=O)Nc1ccc2c(c1)OCCO2`, for which the Inhibition is given as -7.17%.

On to `COC(=O)c1ccc(CN(c2ccc(Cl)cc2)S(=O)(=O)c2ccc3nncn3c2)o1`, for which the Inhibition is given as -1.27%.

`COc1ccc(NC(=O)Cn2nc3c(SC4CCCCC4)nccn3c2=O)cc1`: the Inhibition is reported as -26.97%.

Take `Cc1ccc(Oc2nccn3c(=O)n(CC(=O)Nc4ccc(C)cc4Cl)nc23)cc1`: the Inhibition is on record as -3.03%.

As to `CC(C)CCNC(=O)CSc1nnc2c(=O)n(-c3ccc(F)cc3)ccn12`, the Inhibition is -13.8%.

As for `CCc1ccc(NC(=O)Cn2c(=O)c3nnc(C(C)C)n3c3ccccc32)cc1`, the Inhibition is -22.84%.

Take `COc1ccc(NC(=O)Cn2nc3c(Oc4ccc(C)cc4)nccn3c2=O)cc1Cl`: the Inhibition is -4.53%.

With `CC(C)Cn1c(=O)c2ccc(C(=O)NC3CCCCC3)cc2n2c(=O)n(CC#N)nc12`, the Inhibition was -19.28%.

With `O=C(CSc1nnc2ccc(C(=O)NCc3ccccc3)cn12)Nc1ccccc1Br`, the Inhibition is given as -20.85%.

For the compound `COc1ccc(-c2cc3c4nnc(SCC(=O)Nc5ccccc5Cl)n4ccn3n2)cc1`, the Inhibition is listed as -26.87%.

Take `Cc1cc(C)c(NC(=O)CSc2nnc3c4cc(-c5ccccc5)nn4ccn23)c(C)c1`: the Inhibition is -13.87%.

In the case of `CCCCn1c(=O)c2sccc2n2c(=O)n(CC(=O)NC(C)C)nc12`, the Inhibition was -16.69%.

For the compound `O=C(CSc1nnc2c(=O)n(-c3ccccc3)ccn12)Nc1ccc(Br)cc1`, the Inhibition is given as -15.78%.

For the compound `C=Cc1ccc(CN(c2ccc(F)cc2)S(=O)(=O)c2ccc3nnc(C)n3c2)cc1`, the Inhibition was -7.48%.

With `Cc1nnc2ccc(S(=O)(=O)N(Cc3cc(F)cc(F)c3)c3ccccc3)cn12`, the Inhibition is -9.38%.

Turning to `Cc1c(Cl)cccc1-n1ccn2c(=O)n(Cc3ccc(F)cc3)nc2c1=O`, the Inhibition was -16.32%.

For `Cc1ccc(NC(=O)Cn2nc3c(SCc4ccccc4)nccn3c2=O)cc1C`, the Inhibition is recorded as -18.48%.

As to `Cc1ccc(-c2cc3c4nn(CC(=O)Nc5ccc6c(c5)OCO6)c(=O)n4ccn3n2)cc1C`, the Inhibition is -8.66%.

Regarding `Cc1cccc(NC(=O)Cn2nc3c(SC4CCCCC4)nccn3c2=O)c1C`, the Inhibition is -15.81%.

For the compound `COc1ccc(NC(=O)CSc2nnc3c(=O)n(-c4ccc(Br)cc4)ccn23)cc1`, the Inhibition is -12.25%.

Consider `COc1ccccc1NC(=O)Cn1nc2c3c4c(sc3ncn2c1=O)CCCC4`, for which the Inhibition is given as -22.92%.

As for `Cc1ccc(-c2ccc3nn(Cc4ccc(F)cc4Cl)c(=O)n3n2)cc1C`, the Inhibition is listed as -24.45%.
